# In the antibiotic and cytotoxicity screens of Wong et al. (2023):
# In all, about 39,000 compounds went through this assay and about 500 (1.3%) were called active. Many of the other results were omitted from the sample, so actives are more common in it than they were.
# System: S. aureus RN4220
# Assay: growth inhibition call (relative growth <= 0.2)
# Conditions: 50 µM
row,SMILES,growth inhibition call
1,CCCCC[C@@H](O)C[C@@H](O)CC(=O)O[C@@H](CCCCC)C[C@@H](O)CC(=O)OC[C@@H](O)[C@@H](O)[C@@H](O)[C@@H](O)CO,inactive
2,CO[C@@H]1CN(C)C(=O)c2cc(NS(C)(=O)=O)ccc2OC[C@@H](C)N(C(=O)C2CCCCC2)C[C@@H]1C,inactive
3,O=c1c2ccccc2oc2ccccc12,inactive
4,COc1cccc(OC)c1C(=O)NN,inactive
5,CC(C)(C)Cc1ccc(OCCCC(=O)O)c(CC(C)(C)C)c1,active
6,NCC1OC(OC2C(N)CC(N)C(OC3OC(CO)C(O)C(N)C3O)C2O)C(O)C(O)C1O.O=S(=O)(O)O (stereo unspecified),inactive
7,C=c1ccc(C)cc1=C1NN=C(NC(=O)c2ccc(S(=O)(=O)N(CCOC)CCOC)cc2)O1,inactive
8,COC(=O)c1ccc2c(c1)no[n+]2[O-],inactive
9,COc1ccc(NC(=O)Nc2ccc3c(c2)C(=O)N([C@@H](C)CO)C[C@@H](C)[C@H](CN(C)Cc2ccncc2)OCCCC[C@@H](C)O3)cc1,inactive
10,O=C1OCCN/C1=C/C(=O)c1ccccc1,inactive
11,O=C(O)[C@H](O)c1ccccc1,inactive
12,Cc1noc(C)c1NC(=O)N(C)C[C@@H]1Oc2c(NC(=O)c3ccncc3)cccc2C(=O)N([C@@H](C)CO)C[C@H]1C,inactive
13,C[C@H]1CN([C@@H](C)CO)C(=O)Cc2cc(NC(=O)CCCCCC(=O)Nc3ccccc3N)ccc2O[C@H]1CN(C)Cc1ccc(C(F)(F)F)cc1,inactive
14,COCCNC(=O)C[C@@H]1C[C@H]2c3cc(NS(C)(=O)=O)ccc3O[C@H]2[C@@H](CO)O1,inactive
15,Cl.N=C(N)n1cccn1,active
16,C[C@@H](NC(=O)COc1ccccc1)C(=O)O,inactive
17,O=C1NC2=C(C(=O)OC2)[C@H](c2ccccc2)N1,inactive
18,C=CC[C@@H](CC(=O)NCCO)C(=O)NC[C@@H](OC(=O)[C@@H](CC=C)CC(=O)OC(C)(C)C)c1ccccc1,inactive
19,Cc1noc(C)c1NC(=O)Nc1ccc2c(c1)C(=O)N([C@@H](C)CO)C[C@@H](C)[C@@H](CN(C)C(=O)Nc1ccc(C(F)(F)F)cc1)O2,active
20,C[C@H]1CNC(=CC(=O)c2ccccc2)C(=O)N1,inactive
21,C[C@@H](O)[C@@H](O)[C@@H](O)C/C=N/NC(=O)CCCCCCC(=O)NO,inactive
22,C[C@H]1CN([C@@H](C)CO)C(=O)c2cc(NC(=O)CCCN(C)C)ccc2O[C@H]1CN(C)Cc1ccc(C(=O)O)cc1,inactive
23,COc1ccc2c3c([nH]c2c1)[C@H](CO)N(C[C@]13CN(CCc2ccccc2)C1)C(=O)CN1CCOCC1,inactive
24,O=C1CCC(c2ccc(O)cc2)CC1,inactive

row,SMILES,growth inhibition call
1,CC(=O)[C@]1(N)Cc2c(O)c3c(c(O)c2[C@@H](O[C@H]2C[C@H](O)[C@H](O)CO2)C1)C(=O)c1ccccc1C3=O,inactive
2,O=C(C[C@H]1CC[C@H]2[C@@H](COC[C@@H](O)CN2C(=O)Nc2cccc(F)c2)O1)NCCCN1CCOCC1,inactive
3,Cc1ccc(S(=O)(=O)N(C)C[C@@H]2Oc3c(NC(=O)c4cnccn4)cccc3C(=O)N([C@@H](C)CO)C[C@H]2C)cc1,inactive
4,C[C@@H]1CN([C@@H](C)CO)C(=O)c2cc(NC(=O)c3ccccc3)ccc2O[C@@H](C)CCCCO[C@@H]1CN(C)Cc1ccc(C(F)(F)F)cc1,inactive
5,CC(O)C1C(=O)N2C(C(=O)O)=C(SC3CNC(C(=O)N(C)C)C3)C(C)C12 (stereo unspecified),active
6,OC[C@H]1O[C@@H](OCc2ccccc2)[C@H](O)[C@@H](O)[C@@H]1O,inactive
7,C[C@H]1CN([C@@H](C)CO)C(=O)Cc2cc(NS(C)(=O)=O)ccc2O[C@H]1CN(C)S(=O)(=O)c1ccccc1,inactive
8,C1CCC(C(C[C@H]2CCCCN2)C2CCCCC2)CC1,active
9,Cc1ccc(C(=O)N(CCCN)[C@@H](c2oc3cc(Cl)ccc3c(=O)c2Cc2ccccc2)C(C)C)cc1,inactive
10,O=C(C[C@@H]1CC[C@H]2[C@@H](COC[C@H](O)CN2Cc2cc(F)ccc2F)O1)N[C@@H]1CCN(Cc2ccccc2)C1,inactive
11,CC(C)NC(=O)Nc1ccc2c(c1)C(=O)N([C@H](C)CO)C[C@H](C)[C@@H](CN(C)C(=O)Nc1ccc(F)cc1)OCCCC[C@H](C)O2,inactive
12,CC(=O)O[C@H]1C[C@@]2(C)[C@@H](C[C@@H](O)[C@H]3[C@@]4(C)CC[C@@H](O)[C@@H](C)[C@@H]4CC[C@@]32C)/C1=C(\CCC=C(C)C)C(=O)O,active
13,CO/N=C(\C(=O)N[C@@H]1C(=O)N2C(C(=O)O)=C(C[n+]3ccn4ncccc43)CS[C@H]12)c1nsc(N)n1,inactive
14,Cc1noc(C)c1NC(=O)Nc1cccc2c1O[C@H](CN(C)S(=O)(=O)c1cn(C)cn1)[C@H](C)CN([C@@H](C)CO)C2=O,inactive
15,CO[C@H](CN(C)C(=O)c1ccccc1F)[C@@H](C)CN([C@@H](C)CO)S(=O)(=O)c1ccc(Cl)cc1,inactive
16,O=C(C[C@@H]1CC[C@@H]2[C@H](COC[C@@H](O)CN2C(=O)Nc2cccc(Cl)c2)O1)NCCCN1CCOCC1,active
17,COc1cc(OC)c(C(C)=O)c(O)c1C,inactive
18,C[C@H]1CN([C@@H](C)CO)C(=O)Cc2cc(NS(=O)(=O)c3cn(C)cn3)ccc2O[C@H]1CN(C)S(=O)(=O)c1cn(C)cn1,inactive
19,CC(C)NC(=O)Nc1ccc2c(c1)C(=O)N([C@H](C)CO)C[C@@H](C)[C@@H](CN(C)C(=O)Nc1ccc(C(F)(F)F)cc1)OCCCC[C@@H](C)O2,inactive
20,C=C(NC(=O)C(=C)NC(=O)c1csc(C2=N[C@H]3c4csc(n4)[C@H]4NC(=O)c5csc(n5)[C@H](C(C)(O)[C@@H](C)O)NC(=O)[C@H]5CSC(=N5)C(=CC)NC(=O)[C@H]([C@@H](C)O)NC(=O)c5csc(n5)[C@]3(CC2)NC(=O)[C@H](C)NC(=O)C(=C)NC(=O)[C@H](C)NC(=O)[C@H]([C@H](C)CC)N[C@@H]2C=Cc3c([C@H](C)O)cc(nc3[C@H]2O)C(=O)O[C@@H]4C)n1)C(N)=O (stereo partly specified),inactive
21,COCCOC(=O)N1C(=O)[C@@]2(c3cc(C#CCC(C(=O)OC)C(=O)OC)ccc31)[C@H](c1ccc(OCCO)cc1)N1[C@H](c3ccccc3)[C@H](c3ccccc3)OC(=O)[C@H]1[C@@H]2C(=O)N1CCCCCCC1,inactive
22,CCCC#Cc1ccc2c(c1)O[C@H](CN(C)Cc1ccc3c(c1)OCO3)[C@H](C)CN([C@@H](C)CO)S2(=O)=O,inactive
23,C[C@H](CO)N1C[C@H](C)[C@@H](CN(C)C(=O)Nc2ccc3c(c2)OCO3)OCCCC[C@H](C)Oc2ccc(NC(=O)Nc3ccc(F)cc3)cc2C1=O,inactive
24,CNC1C(OC2OC(CO)C(N)C(O)C2O)OC2CC(N)C(OC3C(N)CC(N)C(O)C3O)OC2C1O.O=S(=O)(O)O (stereo unspecified),active

row,SMILES,growth inhibition call
1,Cc1noc(C)c1NC(=O)N(C)C[C@H]1OCCCC[C@@H](C)Oc2ccc(NC(=O)CCC(F)(F)F)cc2C(=O)N([C@@H](C)CO)C[C@@H]1C,inactive
2,C[C@@H]1CN([C@H](C)CO)C(=O)Cc2cc(NC(=O)CCN3CCOCC3)ccc2O[C@@H]1CN(C)C(=O)Nc1ccc2c(c1)OCO2,inactive
3,CO[C@H](CN(C)C(=O)C1CCOCC1)[C@@H](C)CN(C(=O)Nc1ccc(C(F)(F)F)cc1)[C@@H](C)CO,active
4,C1CCC(C(CC2CCCCN2)C2CCCCC2)CC1.O=C(O)C=CC(=O)O (stereo unspecified),active
5,CO[C@@H]1[C@@H](O[C@@H]2O[C@H](C)[C@@H](O[C@H]3C[C@@](C)(O)[C@@H](O)[C@H](C)O3)[C@H](N(C)C)[C@H]2O)[C@@H](CC=O)C[C@@H](C)[C@@H](O[C@H]2CC[C@H](N(C)C)[C@@H](C)O2)/C=C/C=C/C[C@@H](C)OC(=O)C[C@H]1O,active
6,COc1ccc(S(=O)(=O)N(C)C[C@H]2OCCCC[C@H](C)Oc3ccc(NS(C)(=O)=O)cc3C(=O)N([C@H](C)CO)C[C@H]2C)cc1,inactive
7,COc1ccc(S(=O)(=O)N(C)C[C@@H]2Oc3cc(C4=CCCC4)ccc3S(=O)(=O)N([C@@H](C)CO)C[C@H]2C)cc1,inactive
8,C[C@@H]1CN([C@H](C)CO)S(=O)(=O)c2ccc(C#C[C@@H](C)O)cc2O[C@@H]1CN(C)C(=O)c1ccncc1,inactive
9,COc1ccc(NC(=O)Nc2ccc3c(c2)C(=O)N([C@H](C)CO)C[C@H](C)[C@@H](CN(C)C(=O)Nc2ccccc2)OCCCC[C@@H](C)O3)cc1,inactive
10,CC[C@H](C)[C@H]1O[C@]2(C=C[C@@H]1C)C[C@@H]1C[C@@H](C/C=C(\C)[C@@H](O[C@H]3C[C@H](OC)[C@@H](O[C@H]4C[C@H](OC)[C@@H](NC(C)=O)[C@H](C)O4)[C@H](C)O3)[C@@H](C)/C=C/C=C3\CO[C@@H]4[C@H](O)C(C)=C[C@@H](C(=O)O1)[C@]34O)O2,inactive
11,C[C@@H]1CCCCO[C@@H](CN(C)C(=O)Nc2ccc(C(F)(F)F)cc2)[C@H](C)CN([C@H](C)CO)C(=O)c2cc(N(C)C)ccc2O1,inactive
12,CN(C(=O)CN(CCO)CC(=O)N(C)C(C)(C)Cc1ccccc1)C(C)(C)Cc1ccccc1,active
13,C=CC[C@@H](CC(=O)N(CCO)Cc1ccccc1)C(=O)NCCOC(=O)[C@@H](CC=C)CC(=O)OC(C)(C)C,inactive
14,Cl.Nc1ccn(C2OC(CO)C(O)C2(F)F)c(=O)n1 (stereo unspecified),active
15,CN1C(=O)c2cc(NC(=O)C3CCC3)ccc2OC[C@@H]2O[C@H](CC(=O)NCCc3ccncc3)CC[C@@H]21,inactive
16,COc1cc(-c2cc(=O)c3c(=O)cc(-c4ccc(O)c(OC)c4)n(CCc4ccccc4)c3s2)ccc1O,inactive
17,C[C@@H]1CN([C@H](C)CO)C(=O)c2cccc(NC(=O)Nc3ccc(C(F)(F)F)cc3)c2O[C@@H]1CN(C)CC1CCCCC1,active
18,C[C@@H]1CN([C@@H](C)CO)C(=O)CCCn2nncc2CO[C@@H]1CN(C)S(=O)(=O)c1ccccc1C#N,inactive
19,Cc1cc(C(=O)Nc2cccc3c2O[C@@H](CN(C)C(=O)NC(C)C)[C@H](C)CN([C@@H](C)CO)C3=O)n(C)n1,inactive
20,C[C@@H]1CN([C@H](C)CO)C(=O)c2cc(C#Cc3ccccc3F)cnc2O[C@H]1CN(C)S(=O)(=O)c1ccccc1,inactive
21,Cc1cc(Cl)cc2sc(N(Cc3ccccn3)C(=O)c3ccc(S(=O)(=O)N4CCCC4)cc3)nc12,inactive
22,CC1(C(=O)O)CCC2(C)CCC3(C)C(=CC(=O)C4C5(C)CCC(O)C(C)(C)C5CCC43C)C2C1 (stereo unspecified),inactive
23,O=C(O)c1cn(C2CC2)c2cc(N3CCC(O)(COc4ccc(N5C[C@H](CO)OC5=O)cc4F)CC3)c(F)cc2c1=O,inactive
